Test results as given in PubChem BioAssay AID492967 (ICCB-Longwood Screening Facility, Harvard Medical School, 2010).
The whole screen tested about 140,000 compounds, of which about 320 (0.23%) were called active. Cut-off read from the data, not from the text of the source: active = z-score mostly below about -2.9 (no sharp cut-off); inactive = mostly above about -1.9. The sample as a whole holds a higher share of actives than the screen did.

System: CapD gamma-glutamyltranspeptidase (Bacillus anthracis Ames Ancestor)
Assay: Bacillus anthracis CapD inhibitors, primary screen, biochemical, fluorescence intensity (AID 492967)
Conditions: purified CapD enzyme, fluorescence intensity read-out; hits give low values

Compound	z-score
O=C(O)CCCN1C(=O)/C(=C2\SC(=S)N(CCCC(=O)O)C2=O)SC1=S	1.03 (inactive)
Cc1ccc2c(c1)c1c3n2CCN(S(C)(=O)=O)C3CCC1 (centres undefined)	0.19 (inactive)
CSc1ccc(-c2ncnn2-c2ccc(Cl)cc2)cc1	-0.715 (inactive)
COc1cccc(N/C(SCc2c(F)cccc2Cl)=C(/C#N)C(=O)NCc2ccccc2)c1	-0.425 (inactive)
O=C(NCCc1ccccc1)c1cc2c(s1)CS(=O)(=O)C2	0.17 (inactive)
CCC(C)(C)c1cc2cc(NS(=O)(=O)c3ccccc3)ccc2[nH]1	-0.4 (inactive)
O=C(O)CSc1ncn(-c2ccccc2)n1	0.115 (inactive)
O=C1/C(=C/c2ccc(Br)cc2)C=C(c2ccccc2)N1c1ccccc1Br	-0.72 (inactive)
CCOC(=O)c1cc2cccc(NC(=O)c3cccc(C(F)(F)F)c3)c2[nH]1	-0.595 (inactive)
CCc1ccc(NC(=O)Cc2csc(C)n2)cc1	-0.185 (inactive)
C/C(=N\NC(=O)C1CCCCC1)c1cccs1	-0.47 (inactive)
O=C1CCCC2=C1C(c1ccc(Cl)cc1)c1c(ccc3ccccc13)N2 (centres undefined)	0.255 (inactive)
COc1ccc2nc3oc(C(=O)NC4CC4)cc3cc2c1	3.45 (inactive)
CC(C)Oc1ccccc1Oc1ccc([N+](=O)[O-])cn1	-0.145 (inactive)
O=C(O)c1ccccc1-c1ccccc1C(=O)Nc1nccs1	0.375 (inactive)
CC12CCC(C(=O)Nc3ncc(Cl)cc3Cl)(CC1=O)C2(C)C (centres undefined)	-1.89 (active)
CCOc1ccc(/C=C2/SC(=S)N(CC(=O)O)C2=O)cc1	-0.21 (inactive)
O=C(O)Cn1cc(/C=C2\C(=O)NN(c3ccccc3)C2=O)c2ccccc21	-6.26 (active)
Cc1cccc(NC(=O)N(C)C)c1	0.275 (inactive)
COc1ccc(C(=O)N2CCN(C(=O)OCc3ccc(SC(F)(F)F)cc3)CC2)cc1F	0.325 (inactive)
COc1cccc(C(=O)c2cc3ccc(O)cc3oc2=O)c1	-6.04 (active)
COc1cc2c(C(=O)NCCC(C)C)cn(C)c(=O)c2cc1OC	0.63 (inactive)
CC(=O)N1CCCN(S(=O)(=O)c2cccc3nonc23)CC1	-0.285 (inactive)
CCN1C(=O)/C(=C/c2ccccc2)SC1=S	0.005 (inactive)

Compound	z-score
CCC(=O)NCCc1nc2ccccc2n1CC	-0.29 (inactive)
Cc1nc2ccccc2n1CC1CC1(Cl)Cl (centres undefined)	-0.66 (inactive)
O=C1NC(=S)N/C1=C/c1cc(I)cc(I)c1O	-0.725 (inactive)
CCOC(=O)C1=C(C)NC(C)=C(C(=O)OCC)C1c1cn(-c2ccccc2)nc1-c1ccc(F)cc1	3.54 (inactive)
Cc1ccc2cc3cc(C(=O)NCc4ccc(F)cc4)oc3nc2c1	50.4 (inactive)
CC(=O)Nc1ccccc1C(=O)OCC(=O)Nc1nc2ccccc2s1	-0.695 (inactive)
N#C/C(=C\C=C\c1ccccc1)c1nc2ccccc2[nH]1	2.54 (inactive)
CN(C)C=NC(=O)c1ccc(Oc2ncc(C(F)(F)F)cc2Cl)cc1	-0.275 (inactive)
CN(C)/C=C/C(=O)C(Cc1ccc(Cl)cc1)Cc1ccc(Cl)cc1	-0.33 (inactive)
N#CCC1NCCc2ccccc21 (centres undefined)	-2.33 (inactive)
COc1ccccc1N1CCN(c2ncnc3sc(C(=O)Nc4ccc5c(c4)OCCO5)c(C)c23)CC1	-0.055 (inactive)
O=C(CSc1ccc(Cl)cc1)N1CCC(C(F)(F)F)CC1	0.56 (inactive)
O=C(COc1ccccc1)NCCc1nc2ccccc2n1Cc1ccccc1	-8.12 (active)
ClCCOc1nc(N2CCOCC2)nc(N2CCOCC2)n1	-0.68 (inactive)
Cc1cc(=O)oc2c3c(ccc12)OCN(c1ccccc1Cl)C3	21.1 (inactive)
CC1(C)c2ccccc2N2CCC(=O)NC21/C=C/c1cccnc1 (centres undefined)	0.115 (inactive)
O=c1oc2ccccc2cc1-c1nc(-c2ccc(Cl)cc2)cs1	0.955 (inactive)
C=CCN(C(=O)c1ccc(N2CC3CC(C2)c2cccc(=O)n2C3)c(NC(=O)c2ccc(OC)cc2)c1)c1ccccc1 (centres undefined)	-0.49 (inactive)
Cn1cc(CC(=O)Nc2ccccc2)c2ccccc21	-0.8 (inactive)
NC(=O)CCc1cn(-c2ccccc2)nc1-c1ccccc1	-0.045 (inactive)
CCOc1cc(/C=C2\SC(=S)N(C(C)C(=O)O)C2=O)ccc1O (centres undefined)	-2.57 (inactive)
Cc1ccc(S(=O)(=O)c2cnc(SCC(=O)N3CCCc4ccccc43)[nH]c2=O)cc1	-0.55 (inactive)
CCOC(=O)C1C(=O)CN(c2ccccc2)C1=O (centres undefined)	2.06 (inactive)
Cc1nc(Nc2ccc(S(N)(=O)=O)cc2)nc(Nc2ccc(S(N)(=O)=O)cc2)c1Br	-0.56 (inactive)

Compound	z-score
FC(F)(F)c1cccc(N2CCN(C(=S)Nc3ccccc3)CC2)c1	-0.215 (inactive)
COc1ccc(C(=O)NNC(=O)C2CCN(c3ccc(C(F)(F)F)cn3)CC2)cc1	3.11 (inactive)
CN(CC(=O)O)S(=O)(=O)c1ccc2oc3ccccc3c2c1	0.355 (inactive)
O=C(COC(=O)Cc1ccsc1)Nc1ccccc1C(F)(F)F	-1.17 (inactive)
O=C(/C=C/c1cn(-c2ccccc2)nc1-c1ccc(F)cc1)NCc1cccnc1	2.33 (inactive)
O=C(Cn1c2ccccc2c(=O)c2cc(Cl)ccc21)Nc1ccc(OCc2ccccc2)cc1	0.395 (inactive)
Fc1ccccc1-c1nc(N2CCC3(CC2)OCCO3)c2ccccc2n1	-0.275 (inactive)
CCNC(=O)C(=O)Nc1cccc(C(F)(F)F)c1	0.01 (inactive)
CCC(C(=O)Nc1cccc(OC)c1)N1C(=O)CCn2nccc21 (centres undefined)	0.745 (inactive)
CC1CCc2c(sc(NC(=O)c3sc4ccccc4c3Cl)c2C(=O)OC(C)C)C1 (centres undefined)	-0.045 (inactive)
CS(=O)(=O)c1nc2ccccc2[nH]1	0.005 (inactive)
COc1ccc(OC)c(/C=N/NC(=O)c2cn(C)c3ccccc23)c1	14.4 (inactive)
COC(=O)Nc1c(C)n(C)n(-c2ccccc2)c1=O	0.115 (inactive)
CC(C)(C)NC(=S)NNc1c(Cl)cncc1Cl	0.41 (inactive)
Cc1ccc2cc(C)c(C)cc2c1	-0.345 (inactive)
Cc1ccc(NC(=O)c2ccccc2N)cc1C	29 (inactive)
CCOc1ccc(C(=O)/C(C)=N/O)cc1	-1.18 (inactive)
CC(C)NC(=O)CN1CCN(S(=O)(=O)c2cc(Cl)ccc2Cl)CC1	-0.36 (inactive)
COc1ccc(S(=O)c2ccccc2C(=O)O)cc1 (centres undefined)	0.375 (inactive)
CN(C(=O)Cn1nc(Cc2ccncc2)c2ccccc2c1=O)c1ccccc1	5.11 (inactive)
O=C(CN1CCN(c2ccc([N+](=O)[O-])cn2)CC1)Nc1ccc2c(c1)OCO2	-0.23 (inactive)
CCn1c2ccccc2c2cc(CN3CCN(C(=O)c4ccccc4OC)CC3)ccc21	14 (inactive)
O=[N+]([O-])c1cccc(C2(O)CN(c3ccc(Cl)cc3)C3=[N+]2CCCS3)c1 (centres undefined)	0.185 (inactive)
CCC1CCCCN1C(=O)CSc1ccc(C)cc1 (centres undefined)	-0.23 (inactive)

Compound	z-score
COc1ccc2nc(SCC(=O)Nc3cc(NC(=O)CSc4nc5ccc(OC)cc5[nH]4)cc(C(=O)O)c3)[nH]c2c1	-1.48 (inactive)
O=C(c1ccccc1)C(O)c1c[nH]c2ccccc12 (centres undefined)	0.51 (inactive)
O=C1CSC(c2ccccc2)C(=O)N1c1ccc(Br)cc1 (centres undefined)	0.345 (inactive)
O=C1c2ccccc2C(=O)N1CC1c2ccccc2CCN1S(=O)(=O)c1cccc2nsnc12 (centres undefined)	-0.52 (inactive)
CCN1C(=O)/C(=C2/Sc3ccccc3N2C2CCCCC2)SC1=S	-0.02 (inactive)
O=C(NC(=O)N1CCOCC1)c1ccc(S(=O)(=O)N2CCOCC2)cc1	0.605 (inactive)
COc1cc(/C=C2/N=C(c3ccc(Cl)c([N+](=O)[O-])c3)OC2=O)cc(OC)c1OC	0.85 (inactive)
CC(C)C(O)(C(=O)OC[C@@H]1CC[N+]2([O-])CCC[C@@H]12)C(C)O (some centres undefined)	0.78 (inactive)
CC1CCC(C(C)C)C(OCC(O)CN2CCN(c3ccccc3)CC2)C1 (centres undefined)	0.045 (inactive)
Cc1cc(C)nc(N2CCN(C(=O)C(C)(C)C)CC2)n1	-0.02 (inactive)
CCCCOc1ccc(C(=O)Nc2ccc3nc(SCC(=O)NCC4CCCO4)sc3c2)cc1 (centres undefined)	0.345 (inactive)
C=CCn1cc(C=C2C(=O)N(C)C(=S)N(C)C2=O)c2ccccc21	3.29 (inactive)
O=C(NCCCN1CCCCC1)c1cc(-c2ccncc2)nc2ccccc12	0.14 (inactive)
COc1ccc(N2CCN(c3ncnc4sc(C(=O)NCc5ccccc5OC)c(C)c34)CC2)cc1	-0.385 (inactive)
Nc1ccc(C(=O)Nc2nc3ccc(NC(=O)c4ccccc4)cc3s2)cc1	13.6 (inactive)
CCOC(=O)CC(=O)CSc1nc2c(sc(=S)n2CCc2ccccc2)c(=O)n1Cc1ccco1	0.52 (inactive)
CCN1C[C@]2(OC(=O)c3ccccc3NC(C)=O)CC[C@H](OC)[C@@]34C2C[C@@H]([C@@H]13)[C@@]1(O)C[C@H](OC)[C@H]2CC4[C@]1(O)[C@H]2OC (some centres undefined)	7.48 (inactive)
COc1ccc(CN2C(=O)CC(C(=O)Nc3ccc(F)cc3)SC2=Nc2ccccc2)cc1 (centres undefined)	-0.02 (inactive)
Cc1ccc2c(c1)-c1onc(C(=O)NC3CCCCC3)c1CO2	3.98 (inactive)
Cc1ccccc1C(=O)N1CCc2c([nH]c3ccccc23)C1	0.37 (inactive)
C=CCn1c(=S)sc2c(=O)[nH]c(C)nc21	-5.7 (active)
CCOC(=O)c1cc2cccnc2nc1C	-0.34 (inactive)
